Shown is part of a subset that was picked to be rich in hits.
mHTT-CaM PPI inh – inhibitors of human mutant huntingtin-calmodulin interaction; P42858; AlphaScreen His-mHTT/GST-CaM binding, luminescence; inhibition, % at 15 µM; hit rate 3.6% among 190,000;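 further: 0% = both proteins with DMSO and 100% = one protein alone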
Pf apPOL block – Pf-apPOL DNA polymerase inhibition. hit rate 0.25% among 210,000. Recombinant Pf-apPOL, molecular beacon fluorescence, 1.5 h. AID 1794808. inhibition, % at 10 µM
Starred values were filed as active, the others as inactive; · = no result given; ! = a repeat was not active. No stated cut-off is given here; in the data, active means inhibition above about 50%; inactive means the rest.

SMILES | mHTT-CaM PPI inh | Pf apPOL block
Cc1ccc(NC(=O)Cc2ccccc2)c(C)c1 | -12 | -2
O=C1CCC[C@@H]2C=C[C@H](c3ccc(Br)cc3)[C@H]3CCN1[C@@H]32 | 52* | -33
CCOC(CNC(=O)c1ccc2c(c1)ncn2-c1cc(Cl)ccc1OC)OCC | 53* | -4
CN(C(=O)c1ccc(N=Cc2nc(-c3ccc([N+](=O)[O-])cc3)oc2O)cc1)c1ccccc1 | 2 | 5
O=C(Nc1ccc2c(c1)CN(Cc1ccccc1F)C(=O)CO2)C1CCCC1 | 8 | 0
CCOc1cc2occ(-c3ccc4c(c3)OCCO4)c(=O)c2cc1CC | -10 | 0
CCC(=O)N1CCc2sc(S(=O)(=O)NCc3cccc(OC)c3)cc2C1 | -2 | -7
CCOc1ccccc1N1CCN(C(C)=O)C(C)C1=O (stereo not given) | -7 | 2
CC(=O)NCCc1csc(C2CCN(C(=O)Cc3ccccc3Cl)CC2)n1 | 14 | -2
O=C(C1CCC1)N(Cc1ccccn1)c1nc2c(F)cc(F)cc2s1 | -12 | -1
O=c1cc2oc3cc(O)c(O)cc3c(-c3ccccc3)c-2cc1O | 69* | 8
COc1ccc(N(CC(=O)NC2CCCCCC2)S(C)(=O)=O)cc1OC | 2 | -2
O=C(CSc1ccccn1)Nc1ccc(Br)cc1 | -12 | 3
Cc1c(C(=O)N(C)C2CCCCC2)sc2ncn(Cc3ccccc3F)c(=O)c12 | 10 | -11
COC(=O)Oc1c(Br)cc2oc(=O)sc2c1[N+](=O)[O-] | 86* | 0
CC(=O)NCc1csc(C2CCCN(C(=O)c3ccccc3C)C2)n1 (stereo not given) | -14 | -6
N#Cc1ccc(-c2cccnc2)nc1SCC(=O)c1ccc(Br)cc1 | -6 | 7
Cn1c(=O)cc2c3c(c(Br)ccc31)C(=O)c1ccccc1-2 | 2 | -2
Cn1nc(COCc2ccccc2)c2c1CCN(S(=O)(=O)c1ccc(F)cc1)C2 | 30 | 2
Cc1cc2c(c(C)c1Cl)[C@H](c1ccc3c(c1)OCO3)C[C@@H](c1ccccc1)O2 | 10 | -7
CC1(C)CC(C)(c2ccc(Cl)cc2)c2ccccc2N1 (stereo not given) | 85* | -10
COCCN1COc2ccc3c(=O)c(-c4ccccc4OC)c(C)oc3c2C1 | -7 | 2
COc1cccc(CC(=O)NNC(=O)NC(=O)c2ccccc2Cl)c1 | · | 54*
Cc1ccc(N(C)S(=O)(=O)c2ccc3[nH]cc(C(=O)N4CCC(C)CC4)c(=O)c3c2)cc1C | 32 | -21
COc1ccc(-c2nc3n(n2)C(c2ccccc2)C2=C(CC(C)(C)CC2=O)N3)cc1 (stereo not given) | 52* | -4
SMILES | mHTT-CaM PPI inh | Pf apPOL block
COc1ccc(NC(=O)C2CC(=O)N(CCc3c[nH]c4ccc(C)cc34)C2)cc1 (stereo not given) | 36 | -2
CC(=O)c1cccc(N2CN=c3s/c(=C\c4ccco4)c(=O)n3C2)c1 | 23 | -2
C=CCNC(=O)c1nc(N2CCCCC2)c2c(C)c(C)n(-c3ccccc3)c2n1 | 89* | -5
Cn1nc([N+](=O)[O-])nc1Sc1cccc2cccnc12 | 66* | -18
CC(C)COc1ccc(/C=C2/NC(=O)N(Cc3ccc(Br)cc3)C2=O)cc1 | 0 | 2
COc1ccc(C2Nc3ccccc3NC3=C2C(=O)CC(c2ccccc2)C3)c(OC)c1OC (stereo not given) | 27 | 3
CCCN1C(=O)Cc2cc(C(=O)N3CCN(c4ccccc4C)CC3)ccc21 | 55* | -2
OCCNc1nc(NN2CCOCC2)nc2c1cnn2-c1ccc(Cl)cc1 | 5 | 0
CCOc1cccc(-c2nc(C(=O)NC(C)C)cs2)c1 | -10 | -2
CCC/C=C/c1ccc(CN2C(C)C(=O)N(Cc3cn(Cc4ccco4)nn3)CCS2(=O)=O)cc1 (stereo not given) | 35 | -4
CCOc1ccc(Nc2cc(C)nc3nnnn23)cc1 | 7 | -7
O=C(NCc1ccccn1)c1cc2n(n1)CCCN(Cc1ccc(Cl)cc1)C2=O | 15 | 27
O=C1C2C3C=CC(C3)C2C(=O)N1CNc1ccccc1Cl (stereo not given) | -5 | -4
CCN1C(=O)C2(SCCN2C(=O)C2CCCC2)c2cc(F)ccc21 (stereo not given) | 55* | 1
COc1ccc(/C=C2/C(=O)N(c3ccc(Cl)c(Cl)c3)N=C2C)cc1OC | 19 | -2
O=C(Nc1ccc(C(F)(F)F)cc1)O[C@@H]1C[C@H]2C[C@@H]1[C@H]1CCCCN1C2 | 73* | -9
CCOc1ccc(C2CC(c3cccc(OC)c3)n3nc(N)nc3N2)cc1 (stereo not given) | 16 | -5
CC(C)COC(=O)Oc1c(Cl)cc2oc(=O)sc2c1[N+](=O)[O-] | 82* | 3
COC(=O)c1cnc2nc(C)ccc2c1Nc1ccccc1 | -3 | -8
Cc1cc(N2CCN(C)CC2)nc2ccc(NC(=O)/C=C/c3cccnc3)cc12 | 5 | -6
COc1ccccc1C(=O)N1CCN(c2ccc([N+](=O)[O-])c(N3CCCCC3)c2)CC1 | 53* | -8
COc1ccc(NC(=O)[C@@H]2CC=C[C@@H]3CCN(Cc4ccc(Cl)c(Cl)c4)C(=O)[C@@H]32)cc1 | 96* | -6
Cc1ccc(C)c(NCC(O)Cn2c(C)c(C)c3ccccc32)c1 (stereo not given) | 95* | 3
